# Measured values reported in PubChem BioAssay (EPA / NIEHS).
# Results filed as inconclusive are left out. The source made the active and inactive calls. How the source made its calls: active means hit-call score of the fitted dose curve at least 0.9, where 1 is the maximum; inconclusive means response in the unintended direction; inactive means score below 0.9.
# System: Sodium/Iodide Symporter (NIS), SLC5A5 (gene 6528)
# Assay: CPHEA_Stoker_NIS_Inhibition_RAIU: CPHEA's Radioactive Iodide Uptake (RAIU) Assay for Sodium/Iodide Symporter (NIS) Inhibition, Stoker and Laws Labs (AID 2283841)
# Method in brief: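 Iodide uptake read as CPM of intracellular 125I (final 329 pM) after 2 h room-temperature exposure in HEPES-buffered HBSS, pH 7.4. Human NIS-expressing HEK293T cells; six concentrations 0.001–100 uM, 0.5% DMSO, normalised to DMSO wells.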
Structure (SMILES),outcome,AC50
NNC(=S)NN,inactive,–
CCC(C)(C)c1ccc(O)c(C(C)(C)CC)c1,inactive,–
CCC[CH2][Sn]([CH2]CCC)([CH2]CCC)[O]C(=O)c1ccccc1,–,1.4 µM (active)
[O-][Cl+2]([O-])O,inactive,–
CC(C)(c1ccc(OCC2CO2)cc1)c1ccc(OCC2CO2)cc1 (centres undefined),inactive,–
Cn1sc(Cl)cc1=O,inactive,–
C=C(C)C(=O)[O][Sn]([CH2]CCC)([CH2]CCC)[CH2]CCC,–,5.24 µM (active)
O=C(NCO)NCO,inactive,–
O=C(Nc1ccc2[nH]ccc2c1)c1cc2cc(F)ccc2n1Cc1cccc(F)c1,inactive,–
Cc1ccccc1C(=O)Nc1cccc(OC(C)C)c1,inactive,–
CCCCCCCCSC(=O)Oc1cc(Cl)nnc1-c1ccccc1,inactive,–
CCN1CCC2(CC1)COc1cc3c(cc12)N(C(=O)c1ccc(-c2ccc(-c4nnc(C)o4)cc2C)cc1)CC3,–,72.8 µM (active)
Clc1ccc(COC(Cn2ccnc2)c2ccc(Cl)cc2Cl)cc1 (centres undefined),–,11.7 µM (active)
CC(=O)[O][Hg][c]1ccccc1,–,50 µM (active)
CC(C)(c1ccccc1)c1ccc(O)c(C(C)(C)c2ccccc2)c1,inactive,–
O=[N+]([O-])c1ccc(O)c([N+](=O)[O-])c1,inactive,–
CC(=O)c1cc(C(C)(C)C)cc2c1CCC2(C)C,inactive,–
COP(=S)(OC)Oc1ccc(Sc2ccc(OP(=S)(OC)OC)cc2)cc1,inactive,–
O=C1C(Cl)=C(Cl)C(=O)c2ccccc21,–,9.92 µM (active)
O=C/C=C/c1ccccc1,inactive,–
c1cc[c]([Hg][c]2ccccc2)cc1,inactive,–
O=C(OC1CCCCC1)c1ccccc1C(=O)OC1CCCCC1,inactive,–

# System: not listed separately
# Assay: CPHEA_Stoker_NIS_Cytotoxicity: Cytotoxicity Assessment for CPHEA's Radioactive Iodide Uptake (RAIU) Assay for Sodium/Iodide Symporter (NIS) Inhibition, Stoker and Laws Labs (AID 2283897);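 on AC50: active means loss of ATP signal versus DMSO meaning cytotoxicity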
# Method in brief: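 CellTiter-Glo ATP luminescence gauged viability in HEK293T cells expressing human NIS after 2 h chemical exposure. Concentrations ran 0.001–100 uM in 0.5% DMSO; DMSO served as baseline for the loss-of-signal fit.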
Structure (SMILES),outcome,AC50
NNC(=S)NN,inactive,–
CCC(C)(C)c1ccc(O)c(C(C)(C)CC)c1,–,9.92 µM (active)
CCC[CH2][Sn]([CH2]CCC)([CH2]CCC)[O]C(=O)c1ccccc1,–,9.05 µM (active)
[O-][Cl+2]([O-])O,inactive,–
CC(C)(c1ccc(OCC2CO2)cc1)c1ccc(OCC2CO2)cc1 (centres undefined),inactive,–
Cn1sc(Cl)cc1=O,inactive,–
C=C(C)C(=O)[O][Sn]([CH2]CCC)([CH2]CCC)[CH2]CCC,–,1.25 µM (active)
O=C(NCO)NCO,inactive,–
O=C(Nc1ccc2[nH]ccc2c1)c1cc2cc(F)ccc2n1Cc1cccc(F)c1,inactive,–
Cc1ccccc1C(=O)Nc1cccc(OC(C)C)c1,inactive,–
CCCCCCCCSC(=O)Oc1cc(Cl)nnc1-c1ccccc1,inactive,–
CCN1CCC2(CC1)COc1cc3c(cc12)N(C(=O)c1ccc(-c2ccc(-c4nnc(C)o4)cc2C)cc1)CC3,–,8.43 µM (active)
Clc1ccc(COC(Cn2ccnc2)c2ccc(Cl)cc2Cl)cc1 (centres undefined),–,72.6 µM (active)
CC(=O)[O][Hg][c]1ccccc1,–,9.92 µM (active)
CC(C)(c1ccccc1)c1ccc(O)c(C(C)(C)c2ccccc2)c1,inactive,–
O=[N+]([O-])c1ccc(O)c([N+](=O)[O-])c1,inactive,–
CC(=O)c1cc(C(C)(C)C)cc2c1CCC2(C)C,inactive,–
COP(=S)(OC)Oc1ccc(Sc2ccc(OP(=S)(OC)OC)cc2)cc1,inactive,–
O=C1C(Cl)=C(Cl)C(=O)c2ccccc21,–,50 µM (active)
O=C/C=C/c1ccccc1,inactive,–
c1cc[c]([Hg][c]2ccccc2)cc1,inactive,–
O=C(OC1CCCCC1)c1ccccc1C(=O)OC1CCCCC1,inactive,–
